Experimental data: PubChem BioAssay (NCATS)
Results filed as inconclusive are left out. Active and inactive are the calls of the source. Calls come from the whole dose curve; as a rule, active = well fitted inhibition curve with a large enough effect; inconclusive = small, poorly fitted or top-dose-only effect; inactive = flat fitted curve, though single readings scatter.

Experiments:
Assay in all cases: qHTS profiling for inhibitors of Plasmodium falciparum proliferation (AID 504749); note: nearly all actives have a fitted effect of over 60% in size
Details in all cases: P. falciparum in erythrocytes, SYBR Green DNA, 72 h; series mostly up to 28.7 µM
PC15 = test system: PC15
How it was run: (§1)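 Each compound contacts P. falciparum-infected red blood cells for 72 h at 37 C; lysis buffer (Tris, EDTA, saponin, Triton X, SYBR Green I) is added and fluorescence measured next morning; values normalized to controls.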

PC26 = test system: PC26
How it was run: as §1

PC49 = test system: PC49
How it was run: as §1

SC27B = test system: SC27B
How it was run: as §1

TAB109 = test system: TAB109
How it was run: as §1

TAB113 = test system: TAB113
How it was run: as §1

TAB165 = test system: TAB165
How it was run: as §1

W2 = test system: W2
How it was run: as §1

Measured: Potency

C[Si](C)(C)O[Si](C)(C)C
inactive: all assays above

Cc1ncc(C[n+]2csc(CCO)c2C)c(N)n1
inactive: all assays above

CC12CCC(C1)C(C)(C)C2=O (stereo not given)
inactive: all assays above

C[C@@](Cc1ccc(O)c(O)c1)(NN)C(=O)O
inactive: all assays above

CCN(CC)CCOc1ccc2nc(N(C)C)sc2c1
inactive: all assays above

CC(CCc1ccc(O)cc1)NCC(O)c1ccc(O)cc1 (stereo not given)
inactive: all assays above

NCCO/C=C/[C@H](N)C(=O)O
inactive: all assays above

CCCCCCOC(=O)c1cccnc1
inactive: all assays above

C/C=C/C=C/C(=O)O
inactive: all assays above

C[C@H](O)CN(C)C
inactive: all assays above

O=C1c2ccccc2C(=O)C1c1ccc(Cl)cc1
inactive: all assays above

CCCCCCCCCCCCCCCCCC(=O)OC[C@@H](O)[C@H]1OC[C@H](O)[C@H]1O
inactive: all assays above

O=C(O)COc1ccccc1/C=N/NC(=O)c1ccncc1
inactive: all assays above

C[C@H](CCC(=O)O)[C@H]1CC[C@H]2[C@@H]3CC[C@@H]4C[C@H](O)CC[C@]4(C)[C@H]3C[C@H](O)[C@]12C
inactive: all assays above

OCl
inactive: all assays above

Cc1ncc[nH]1
inactive: all assays above

OB(O)O
inactive: all assays above

O=P(O)(O)OC[C@H](O)CO
inactive: all assays above

Cc1cccc(C)c1NC(=O)NC1=CCCN1C
inactive: all assays above

CCCC(=O)O
inactive: all assays above

N=C(N)n1cccn1
inactive: all assays above

O=C(O)COc1ccc(CCNS(=O)(=O)c2ccccc2)s1
inactive: all assays above

O=C(O)CCCC/C=C(\c1ccccc1)c1cccnc1
inactive: all assays above

C[C@H](CCCC(C)(C)O)[C@H]1CC[C@H]2[C@@H]3CC=C4C[C@@H](O)CC[C@]4(C)[C@H]3CC[C@]12C
inactive: all assays above

NCC[C@H](O)C(=O)N[C@@H]1C[C@H](N)[C@@H](O[C@H]2O[C@H](CN)CC[C@H]2N)[C@H](O)[C@H]1O[C@H]1O[C@H](CO)[C@@H](O)[C@H](N)[C@H]1O
inactive: all assays above
